# This excerpt belongs to a sample that is enriched for hits.
# Sm TGR block: S. mansoni TGR enzyme inhibition. AID 485364. Q962Y6. Potency, µM (titrated, usually from 114 µM), actives largely listed as inhibitors. purified TGR, DTNB reduction, TNB absorbance 405 nm. actives 3% (n = 360,000); also: nearly all actives have a fitted effect of over 60% in size
#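 TGR 20 nM + NADPH 100 uM (dispensed conc.), cpd preinc 15 min RT; start with NADPH (500 uM addition) then DTNB (15 mM addition). Kinetic TNB absorbance, 405 nm filter. Four-parameter Hill fit across titration.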
# FBPA Giardia inh: Giardia lamblia aldolase inhibition. actives 0.71% (n = 290,000). purified Giardia FBPA. Potency, µM (titrated, usually from 59.6 µM), actives largely listed as inhibitors. AID 2451. A8B2U2; also: nearly all actives have a fitted effect of over 55% in size
# Target sequence (A8B2U2 whole entry, looked up): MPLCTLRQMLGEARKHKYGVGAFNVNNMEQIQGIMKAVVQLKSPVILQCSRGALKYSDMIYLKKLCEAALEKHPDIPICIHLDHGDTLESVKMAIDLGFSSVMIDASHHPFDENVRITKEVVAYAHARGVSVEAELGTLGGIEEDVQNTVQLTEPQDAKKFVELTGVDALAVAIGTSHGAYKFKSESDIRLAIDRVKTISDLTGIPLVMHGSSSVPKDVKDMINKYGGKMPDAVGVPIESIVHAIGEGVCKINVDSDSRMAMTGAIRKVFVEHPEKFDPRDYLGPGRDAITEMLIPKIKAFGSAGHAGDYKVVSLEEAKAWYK
#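 Giardia FBPA (40 nM reagent) was preincubated 10 min at RT with compound (up to 57.5 uM final), then substrate plus GAPDH/TPI/NAD/arsenate coupling system with diaphorase/resazurin was added; resorufin fluorescence (525/598 nm) was read after 20 min.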
# TbPYK inhibitor: inhibitors of Trypanosoma brucei pyruvate kinase; Q57TT1; Potency, µM (titrated, usually from 76.8 µM), actives largely listed as inhibitors; TbPYK enzyme, Kinase-Glo Plus ATP luminescence, 45 min; actives 0.12% (n = 410,000); AID 624173; also: nearly all actives have a fitted effect of over 50% in size
#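 Activity of T. brucei pyruvate kinase was followed by Kinase-Glo Plus luminescence after the enzyme reacted 45 min at room temperature with 130 uM ADP (final) and substrate. Test compounds were added before ADP at multiple concentrations.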
# LmPK inh: LmPK (Leishmania mexicana) enzyme inhibition. Q27686. purified LmPK, Kinase-Glo ATP luminescence, 1 h. actives 0.37% (n = 290,000). AID 1721. Potency, µM (titrated, usually from 57.5 µM), hits mostly inhibitors
#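 ATP generated from ADP (0.1 mM) and PEP (0.5 mM) by 0.1 nM LmPK over 1 h at room temperature (pH 7.2 imidazole buffer) was detected by coupled luciferase luminescence. Values were normalized to uninhibited and no-enzyme wells.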
# Shiga inhibitor: Shiga toxin inhibition; Vero cells, Shiga toxin protein synthesis inhibition reporter; inhibition, % at 38.7 µM; actives 9.2% (n = 290,000); in the data active = inhibition mostly above about 28%, no sharp cut-off; inactive = mostly below about 43%
# Cycloheximide cs: counter-screen hit for Shiga toxin inhibitors, cycloheximide; cell reporter, cycloheximide protein synthesis inhibition counterscreen; max response, %; actives 12% (n = 300,000); in the data active = max response mostly above about 13%, no sharp cut-off; inactive = mostly below about 14%; also: read at 38.3 µM for the half of the compounds with a filed dose
# A number is an active result; – = inactive; ? = inconclusive; · = not tested or not shown; + = active, no number; [ ] = another dose, or the depositor's remark. Unless noted, calls follow the shape of the dose curve; as a rule, active = well fitted curve in the direction sought with a large enough effect; inconclusive = small, poorly fitted or top-dose-only effect, or another doubt; inactive = no such curve, though single readings can be large; an effect the other way counts as inactive or inconclusive.
SMILES,Sm TGR block,FBPA Giardia inh,TbPYK inhibitor,LmPK inh,Shiga inhibitor,Cycloheximide cs
NC(=O)c1cc(N=Nc2c(N)[nH]n(-c3c(Cl)cc(Cl)cc3Cl)c2=O)ccc1Cl,·,–,–,–,–,–
O=C(NCCCCCCNC(=O)OCc1ccccc1)OCc1ccccc1,·,·,–,·,·,·
COC1=C2C[C@@H](C)C[C@H](OC)[C@H](O)[C@@H](C)/C=C(\C)[C@H](OC(N)=O)[C@@H](OC)/C=C\C=C(/C)C(=O)NC(=CC1=O)C2=O,·,3.5µM,·,·,–,–
O=C(CCl)NC(Cc1ccccc1)c1ccccc1 (stereo not drawn),22µM,–,–,–,–,–
CN(C)CCCN(C(=O)CCSc1ccccc1)c1nc2cc3c(cc2s1)OCO3,?,–,–,–,–,–
Nc1nc(N)c2[nH]c(-c3ccccc3)nc2n1,–,–,–,–,–,–
NC1=NS(=O)(=O)NC1c1ccc(F)cc1 (stereo not drawn),–,–,–,–,–,–
CC(=O)N1CCN(C2=NC(=O)/C(=C/c3ccc(OS(=O)(=O)c4ccccc4)cc3)S2)CC1,–,–,–,–,–,–
COc1cc(-c2ccno2)ccc1S(=O)(=O)N1CCN(c2ccc(F)cc2)CC1,–,·,–,·,·,·
Cn1nnc2cc(C(=O)N3CCCCCC3)ccc21,–,–,–,–,–,–
CC(C)[C@@H]1NC(=O)[C@H](CCCCN)NC(=O)[C@@H](Cc2c[nH]c3ccccc23)NC(=O)[C@H](Cc2ccc(O)cc2)NC(=O)[C@@H](NC(=O)[C@H](N)Cc2ccccc2)CSSC[C@@H](C(=O)N[C@@H](Cc2c[nH]c3ccccc23)C(N)=O)NC1=O,·,–,·,·,–,–
C=CCn1c(SCC(=O)c2cc(C)n(Cc3cccs3)c2C)nnc1-c1ccncc1,–,–,–,–,–,–
O=C(Cc1ccccc1)Nc1ccc(NC(=O)C2CC2)nc1,–,–,–,–,–,–
CCc1ccc(-c2cc(C(=O)N3N=C(C(F)F)CC3(O)C(F)F)c3ccccc3n2)cc1 (stereo not drawn),–,–,–,–,89,28
O=C(N/N=C/c1cn(CC(=O)N2CCOCC2)c2ccccc12)c1cccnc1,–,–,–,–,–,21.5
COc1ccc(-c2nn(CC(=O)NCc3ccccc3)c3c2cnc2ccc(F)cc23)cc1,–,·,–,·,·,·
CC(=O)C1=C(c2ccc(Br)cc2)C(=O)c2ccccc2C1=O,?,0.28µM,–,–,–,–
C[C@H]1CC[C@H]2C(=O)N3[C@H](c4ccc(Br)cc4)[C@@H](C)CC[C@H]3C(=O)N2[C@@H]1c1ccc(Br)cc1,·,–[12.9 µM],·,·,·,·
O=C(NCc1ccccc1)c1cc(C2CCCCN2C(=O)c2cccs2)on1 (stereo not drawn),·,·,–,·,·,·
Cc1ccc(NC(=O)c2ccc(-c3ccccc3)s2)cc1,–,·,–,·,·,·
Cc1ccc(NC(=O)/C=C/c2ccc3c(c2)OCO3)nc1,–,–,–,–,147.1,56.5
O=C(O)c1cccc(NC(=O)c2ccc(COc3ccc(Cl)cc3)cc2)c1,–,–,–,–,–,–
COc1ccc(NC(=O)CN2CCCC(C)C2)c([N+](=O)[O-])c1 (stereo not drawn),–,–,–,–,31.8,17.3
O=C(NC1=NCCS1)c1cccc(Br)c1,·,·,–,·,·,·
CCn1c(=O)c(C(=O)Nc2ccccc2C)c(O)c2ccccc21,–,–,?,–,+,–
SMILES,Sm TGR block,FBPA Giardia inh,TbPYK inhibitor,LmPK inh,Shiga inhibitor,Cycloheximide cs
COc1cccc(/C=N/Nc2nn3cnnc3c3ccccc23)c1,–,–,–,25µM,–,–
COC(=O)c1ccccc1NC(=O)N1CCC(N2CCN(Cc3ccc(F)cc3)C(=O)C2=O)CC1,–,·,–,·,·,·
Cc1ccc(C(=O)/C=C/c2ccccc2[N+](=O)[O-])cc1,·,–,–,–,–,28
O=C(Nc1ncc(Cl)cc1Cl)c1c(F)cccc1Cl,–,–,–,–,66,–
Cn1c(N)c(C(=O)CSc2ccccn2)c(=O)n(C)c1=O,–,–,–,–,47.4,–
COc1cc(C2=NOC(C(=O)NCc3ccco3)C2)cc(OC)c1OC (stereo not drawn),–,–,–,–,–,–
CCOc1ccc(OCc2ccc(C(=O)N3CCOCC3)cc2)cc1,–,–,·,–,44.4,36.2
Cc1nc2nc(SCC(=O)NCc3ccccc3)nn2c(C)c1Cc1ccccc1,–,·,–,·,·,·
Cn1cc(Br)c(C(=O)N/N=C/c2cc3c(cc2Cl)OCO3)n1,–,–,–,–,–,24
CCCN(Cc1cc2cccc(C)c2[nH]c1=O)C(=O)c1cccc(Cl)c1,–,·,–,·,·,·
COc1ccc2c(c1)c1ccc3c(c1n2C)C(=O)C=CC3=O,1.3µM,?,?,?,–,–
COc1ccc(CCNC2=NCCS2)cc1OC,–,–,–,–,31.8,41.1
CCC(C)(C)NC(=O)c1cc(S(=O)(=O)N2CCCCC2)ccc1N1CCOCC1,–,–,–,–,–,–
COc1cccc(NC(=O)C2CCCC2)c1,–,·,–,·,·,·
CC(=O)Nc1ccc(C(=O)CN2CCN(c3ccccc3)CC2)cc1,14µM,–,–,–,–,–
COc1ccc(OCCCC(=O)OC(C)C(=O)Nc2cccc(C(C)=O)c2)cc1 (stereo not drawn),–,·,–,–,–,15
O=[N+]([O-])c1ccccc1-c1cc(-c2cc(Cl)ccc2O)n[nH]1,–,–,–,–,–,21.8
O=C(NCc1ccco1)c1ccc2c(c1)N(Cc1ccccc1)C(=O)c1ccccc1S2(=O)=O,–,·,–,·,·,·
CC(C)c1ccc(OCc2cc(=O)n3c(-c4ccccc4)csc3n2)cc1,–,·,–,·,·,·
Cc1ccc(CSc2nncn3c2cc2sccc23)cc1,–,·,–,·,·,·
Cc1cccn2c(=O)c3cc(C(=O)N4CCCC(C)C4)sc3nc12 (stereo not drawn),–,–,–,–,–,–
COc1ccc(NC(=O)CC2C(=O)N(c3ccc(C)cc3)C(=O)N2C2CCCC2)cc1 (stereo not drawn),–,·,–,·,·,·
C=CCOc1cccc(C(=O)N2CCCC(CCC(=O)NCc3ccccc3F)C2)c1 (stereo not drawn),·,–,–,–,–,29
CCOC(=O)CC(NC(=O)Cn1nnc(-c2ccccc2)n1)c1ccc(OC)cc1 (stereo not drawn),–,–,–,–,–,25
COc1ccc(CNC(=O)C2CCNCC2)cc1,44.7µM,–,–,–,–,–
SMILES,Sm TGR block,FBPA Giardia inh,TbPYK inhibitor,LmPK inh,Shiga inhibitor,Cycloheximide cs
CN1COc2ccc3ccccc3c2C1,4µM,–,–,–,–,18
COc1ccc(CNC(=O)C2CCCN2C(=O)Nc2cccc(Cl)c2)cc1 (stereo not drawn),·,·,–,·,·,·
Cc1c(NS(=O)(=O)c2cccc([N+](=O)[O-])c2)c(=O)n(-c2ccccc2)n1C,28µM,–,–,–,–,–
CC(=O)c1ccc(NC(=O)CN(C)S(=O)(=O)c2cccc3nsnc23)cc1,–,·,–,·,·,·
CCOC(=O)Cc1csc(NC(=O)CCS(=O)(=O)Cc2ccccc2)n1,20µM,–,–,–,–,–
C=C1CCc2c([nH]c3ccc(OCC(C)C)cc23)C1=O,–,–,–,–,–,–
Cc1ccc(-n2cc3c(=O)n(C)c(=O)n(C)c3c2)cc1C,?,?,–,–,–,21.3
CCOC(=O)c1ccc(NC(=O)C(C)Sc2nc(=O)cc(N)n2CCc2ccccc2)cc1 (stereo not drawn),–,·,–,·,·,·
